The supplement of paper PMC6992640

What follows are compounds tested on HCI11 (cells of an ER-positive luminal breast cancer xenograft) (assay: cell viability (% of vehicle); higher = less cytotoxic). Details: 10 µM; 72 h.
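Note: PDX cells carrying CMV promoter-driven luciferase, viability read as total photon flux per second by IVIS imaging following D-luciferin, vehicle control 0.1% DMSO.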

| SMILES | cell viability |
| --- | --- |
| NC(=O)N1c2ccccc2C=Cc2ccccc21 [Carbamazepine] | 106 |
| CN(CC=CC#CC(C)(C)C)Cc1cccc2ccccc12 [Terbinafine] | 108 |
| CCCN1CCCCC1C(=O)Nc1c(C)cccc1C.Cl.O (centres undefined) [Ropivacaine hydrochloride monohydrate] | 96.1 |
| NCCCCC(NC(CCc1ccccc1)C(=O)O)C(=O)N1CCCC1C(=O)O.O.O (centres undefined) [Lisinopril dihydrate] | 113 |
| Cn1c(=O)cc(N2CCCC(N)C2)n(Cc2cc(F)ccc2C#N)c1=O (centres undefined) [Trelagliptin] | 111 |
| Nc1ccn(C2CSC(CO)O2)c(=O)n1 (centres undefined) [Lamivudine] | 107 |
| Clc1ccc(C(Cn2ccnc2)OCc2csc3c(Cl)cccc23)c(Cl)c1.O=[N+]([O-])O (centres undefined) [Sertaconazole nitrate] | 103 |
| O=C(O)c1cc(-c2ccccc2)nc2ccccc12 [Cinchophen] | 107 |
| CN1CCCC(n2nc(Cc3ccc(Cl)cc3)c3ccccc3c2=O)CC1.Cl (centres undefined) [Azelastine HCl] | 69.2 |
| Cc1cc(=O)[nH]c(=S)[nH]1 [Methylthiouracil] | 93.8 |
| CC(COc1ccccc1)N(CCCl)Cc1ccccc1.Cl (centres undefined) [Phenoxybenzamine HCl] | 114 |
| Cc1cn(C2CC(O)C(CO)O2)c(=O)[nH]c1=O (centres undefined) [Telbivudine] | 115 |
| CCCCCCCCCCCCCCCCO [1-Hexadecanol] | 95.2 |
| COC(=O)C1=COC(O)C2C(CO)=CCC12 (centres undefined) [Genipin] | 98.6 |
